The record followed here is ChEMBL document CHEMBL4513216, “Probing the Open Global Health Chemical Diversity Library for Multistage-Active Starting Points for Next-Generation Antimalarials” (ACS Infect Dis, 2020).

The campaign covered roughly 69,000 compounds. About 8,600 (12%) showed an effect of 50% or more. The full list was thinned out, with strong results kept by preference.

This assay relates to Plasmodium berghei. Briefly: Screen against P. berghei liver stage (PbLuc), transformed with Luciferase, at 10uM. The note with it: tested at 10 uM. The class given is functional, HepG2.
In the case of `Cc1ccc(F)cc1C(=O)N1CCN(S(C)(=O)=O)[C@@H](C)C1`, the INHIBITION worked out at -2.23%.

For the compound `CCOC(=O)Cc1cs/c(=N/C(=O)COc2cnc(C)cc2O)[nH]1`, the INHIBITION came out at -1.45%.

With `CC(C)OCc1nn(C)c2c1CN(Cc1cccs1)CC2`, the INHIBITION is recorded as 35.8%.

`CN(Cc1cnn(C)c1)c1nccc(-c2cc(C(=O)O)ccn2)n1`: the INHIBITION was 33%.

In the case of `Cc1noc(C)c1CCC(=O)N1CCCN(C)CC1`, the INHIBITION was 1.7%.

Consider `Cc1nc(C2CCCN2C(=O)CCCn2cccn2)no1` (stereo not drawn), for which the INHIBITION was found to be -25.9%.

As to `COCCN1CCN(CCCS(=O)(=O)N(C)C)CC1C` (stereo not drawn), the INHIBITION was determined as 66.7%.

As to `Cc1csc(CCNC(=O)C2CCOC2)n1` (stereo not drawn), the INHIBITION is listed as 8.08%.

Regarding `Cc1ncc(CNC2CC(=O)N(CCc3ccc(F)cc3)C2)n1C` (stereo not drawn), the INHIBITION is listed as 14.5%.

As for `CCn1ncc2c(C(F)F)cc(-c3ccn(C)n3)nc21`, the INHIBITION is recorded as 8.05%.

On to `NC(=O)C(NC(=O)c1cc(Cl)c[nH]1)c1ccccc1` (stereo not drawn), for which the INHIBITION was determined as 52.8%.

`CCN1CCn2c(C)cnc2C12CCN(C(=O)c1ccc(Cl)cc1)CC2`: the INHIBITION turned out to be 31.9%.

For `NC(=O)c1nc2c(s1)CCN(C(=O)Nc1cccc(Cl)c1)CC2`, the INHIBITION came out at 80.2%.

Consider `COc1ccc(CCN2CCN(C(=O)c3scnc3C)CC2)cc1`, for which the INHIBITION came out at 25.3%.

Turning to `O=C(c1ccccc1)N1CCN(C2CCc3ccc(F)cc32)CC1` (stereo not drawn), the INHIBITION is recorded as 49.4%.

Turning to `NC(=O)C(NC(=O)c1cc(Br)c[nH]1)c1ccccc1` (stereo not drawn), the INHIBITION is 34.4%.

For `Cc1cnn(C2CN(CCCOc3ccc(C#N)cc3)C2)c1`, the INHIBITION was 49%.

Take `CC1(C)CN(C(=O)Nc2cc(C(F)(F)F)c[nH]c2=O)CCO1`: the INHIBITION is listed as 4.97%.

Regarding `CCC(C(=O)Nc1ccc2cn(CC)nc2c1)N1CCCC1=O` (stereo not drawn), the INHIBITION is given as 54.5%.

`O=C1NC(c2ccccc2)=N[C@@]12CC[C@@H]1CN(S(=O)(=O)C3CC3)C[C@@H]12`: the INHIBITION worked out at 76.4%.

`COCCNc1c(C#N)c2c(c3nncn13)CN(C)CC2`: the INHIBITION amounted to 32.5%.

On to `Cc1ccc(-c2ccccc2CC2CNCCNC2=O)c(C)c1` (stereo not drawn), for which the INHIBITION worked out at 33%.

Take `Cc1ncsc1C(=O)N(C)Cc1ccsc1`: the INHIBITION is recorded as -23.955%.

For `CN(C)c1ncnc2c1CCN(S(=O)(=O)c1cccc(Cl)c1Cl)C2`, the INHIBITION was 42.7%.

For the compound `Cc1ccc(-c2csc(N)c2C#N)c(C)c1`, the INHIBITION is 40.9%.

On to `Cc1nc(NCc2cccnc2)c2c(n1)c(C)nn2C`, for which the INHIBITION is 1.81%.

In the case of `CS(=O)(=O)c1ncc(CN2CCCC(C(N)=O)C2)n1CC1CCCCC1` (stereo not drawn), the INHIBITION turned out to be 0.734%.

Consider `Cc1nn(C)c(N(C)C)c1CNC1CCOc2c(Cl)cccc21` (stereo not drawn), for which the INHIBITION stood at -17.7%.

As for `COC(=O)c1ccc(Cn2cnc(C#N)n2)cc1`, the INHIBITION was determined as 6.23%.

Consider `O=C(NCc1csc(Br)c1)Nc1cn[nH]c1`, for which the INHIBITION worked out at 17.5%.

On to `CC(C)(C)c1ncc(C(=O)NCCNS(C)(=O)=O)s1`, for which the INHIBITION is -33.9%.

For `Cc1noc(OCCOc2ccc(C#N)cc2)n1`, the INHIBITION was 18.6%.

On to `CNc1nc(C(=O)N2C[C@@H]3CC[C@H]2CN(S(C)(=O)=O)C3)cs1`, for which the INHIBITION turned out to be 7.1%.

As for `CCNC(=O)NCC1(CN2CCOCC2)CCCCC1`, the INHIBITION was found to be 11.9%.

Turning to `N#Cc1ccc(N2CCC(OC3CCOCC3)CC2)cc1Cl`, the INHIBITION was 57%.

On to `CCNc1nc2cn(-c3ccc(OC(F)(F)F)cc3)c(=O)c-2c[nH]1`, for which the INHIBITION was found to be 45.6%.

In the case of `COC[C@@H]1CCCN1C(=O)CCc1c(C)nn(C)c1C`, the INHIBITION turned out to be 8.7%.

With `CCc1noc(CN2CCC(c3ccnn3CCO)CC2)n1`, the INHIBITION stood at -19.4%.

For `CCOc1cccc2c1OCC(=O)N(c1ccc3c(c1)OCCO3)C2`, the INHIBITION turned out to be 56.5%.

As to `CC(O)CN(C)C(=O)CCNC(=O)OC(C)(C)C` (stereo not drawn), the INHIBITION came to 44.9%.

As for `CC(CNC(=O)OC(C)(C)C)N(C)C(=O)COc1ccccc1C#N` (stereo not drawn), the INHIBITION amounted to 15.9%.

As to `Cc1ccccc1OCC(=O)NCC(c1ccc(N(C)C)cc1)N(C)C` (stereo not drawn), the INHIBITION was 27.5%.

Consider `O=C(CSc1nnc(N2CCOCC2)s1)NC(=O)Nc1ccccc1`, for which the INHIBITION is recorded as -1%.

On to `CCOC(=O)[C@]12CCCN(Cc3cccs3)C[C@H]1CN(C(C)=O)C2`, for which the INHIBITION turned out to be 51.4%.

For `CC(C)n1cc(C(=O)NC2CN3CCC2CC3)c2ccccc21` (stereo not drawn), the INHIBITION was 50.8%.

Turning to `Cc1nc(N2CCOCC2)sc1C(=O)NCC(C)(C)N1CCCCC1`, the INHIBITION is -4.87%.

Consider `Cc1ccc(C(=O)N2CC[C@@]3(O)CCCC[C@H]3C2)cc1`, for which the INHIBITION turned out to be 56.3%.

As to `COc1cc(-c2nc3c([nH]2)CCCNC3=O)cc(OC)c1OC`, the INHIBITION came out at -34.8%.

With `NC(=O)C(NC1CCN(CC2CCCCC2)CC1)c1ccc(F)cc1` (stereo not drawn), the INHIBITION amounted to -55.1%.

For `O=C(CN1CCOCC1)N1CCC(c2cc(N3CCCC3)ncn2)CC1`, the INHIBITION stood at -85.6%.

For `CNC(=O)C1(N2CCC[C@H]2C(=O)NC2CCCCC2)CCOCC1`, the INHIBITION is recorded as -1.36%.

Regarding `CCNc1cc2c(nn1)CCN(C(=O)c1c(C)noc1C)C2`, the INHIBITION was determined as 14.1%.

In the case of `CCOC(=O)[C@]12CCCN(Cc3ccsc3)C[C@H]1CN(CCOC)C2`, the INHIBITION is listed as -74.6%.
